Data on 38 compounds can be found in PubChem BioAssay (EPA / NIEHS).

Molecules are shown by their SMILES. Several values for one entry are separate records, joined by “and”; a condition that tells them apart may be missing. Equal entries are not always repeated. Some structures have more than one record in an assay (separate samples or runs), and their calls can disagree. Activity calls are given as the source filed them. The calls were made as follows: active = hit-call score of the fitted dose curve at least 0.9, where 1 is the maximum; inactive = score below 0.9.

The assay can be described thus: BSK_LPS_PGE2: BioMAP Diversity Plus: LPS Assay for Prostaglandin E2 (PGE2) Biomarker Activity (AID 2283082). To be noted: primary human HUVEC with PBMC; actives raise or lower the signal. How it is done: BSK_LPS is a cell-based, multiplexed-readout assay that uses umbilical vein endothelium and peripheral blood mononuclear cells, a human vascular primary cell co-culture, with measurements taken at 24 hours after chemical dosing in a 96-well plate.BSK_LPS_PGE2 is an assay component measured in the BSK_LPS assay. It measures PGE2 antibody related to regulation of gene expression using ELISA technology.Data from the assay component BSK_LPS_PGE2 was analyzed into 1 assay endpoint. This assay endpoint, BSK_LPS_PGE2, was analyzed with bidirectional fitting relative to DMSO as the negative control and baseline of activity. Using a type of binding reporter, gain or loss-of-signal activity can be used to understand changes in the signaling as they relate to the gene PTGER2. Furthermore, this assay endpoint can be referred to as a primary readout, because this assay has produced multiple assay endpoints where this one serves a signaling function. To generalize the intended target to other relatable targets, this assay endpoint is annotated to the gpcr intended target family, where the subfamily is rhodopsin-like receptor.
The levels of cell surface (or secreted, indicated by the prefix "s") biomarker endpoints were measured by ELISA. Overt cytotoxicity to cells in confluent adherent cultures (all systems other than the BT system) was assessed by measuring total protein levels using sulforhodamine B (SRB) staining in parallel cultures at the time of biomarker measurements, indicated as SRB endpoints. For proliferation assays for adherent cell types, individual cell types are cultured at sub-confluence and relative cell numbers quantified by SRB staining at time points optimized for each system (48 h: 3C and CASM3C systems; 72 h: BT and HDF3CGF systems; 96 h: SAg system). SRB was performed by staining cells with 0.1% SRB after fixation with 10% TCA and reading wells at 560 nm.Viability and proliferation of PBMC (T cells) was quantified by Alamar Blue reduction for the SAg and BT systems. For PBMC viability (referred to as PBMC Cytotoxicity within the assay endpoint names), cells were plated (75,000/well in a 96-well plate) and then chemical samples added for 1 h before addition of activators, SEB and TSST-1 (20 ng/mL final concentration each). Cells were incubated for 90 h. Then, Alamar Blue (20 uL/well) (Invitrogen, Cat DAL1100) was added for 6 h, and the plates were read with a fluorescence microplate reader at 546/580 nm (excitation/emission). For PBMC proliferation, cells were plated and activated as above but incubated for only 16 h prior to addition of Alamar Blue. Plates were read after 6 h.
For `Clc1ccc(C(c2ccccc2Cl)C(Cl)(Cl)Cl)cc1` (stereo not given), the half-maximal activity concentration (AC50) is 4.54 µM (active). As to `Nn1cnnc1`, the result was inactive. For `O=C(NC(=O)c1c(F)cccc1F)Nc1cc(Cl)c(OC(F)(F)C(F)F)c(Cl)c1`, the outcome was inactive. Consider `NS(=O)(=O)C(F)(F)C(F)(F)C(F)(F)C(F)(F)C(F)(F)C(F)(F)C(F)(F)C(F)(F)F`, for which the concentration at half-maximal activity (AC50) is 52.2 µM (active) and 51.9 µM (active); the result was inactive. Regarding `Clc1ccc(Cl)cc1`, the outcome was inactive. For the compound `CCC(C)(CC)c1cc(NC(=O)c2c(OC)cccc2OC)on1`, the result was inactive. With `c1ccc(-c2ccccc2)cc1`, the outcome was inactive. Still for that read-out and setting: for `O=C(NC(=O)c1cc(F)c(F)cc1Cl)Nc1cc(F)ccc1N1CCC(C(=O)O)CC1` the value was “inactive”; for `Cc1cc(O)ccc1Cl`, “inactive”. Take `CC(C)(O)C(=O)Nc1ccc([N+](=O)[O-])c(C(F)(F)F)c1`: the AC50 was 0.024 µM (active). Regarding `Cc1ccccc1CO[C@@H]1C[C@@]2(C(C)C)CC[C@]1(C)O2`, the outcome was inactive. Same read-out and setting: for `O=C(O)C(F)(F)C(F)(F)C(F)(F)C(F)(F)C(F)(F)F` the value was “inactive”.

Consider `O=C(O)C(F)(F)C(F)(F)C(F)(F)C(F)(F)C(F)(F)C(F)(F)C(F)(F)C(F)(F)C(F)(F)F`, for which the result was inactive; the concentration at half-maximal activity (AC50) was 24.7 µM (active) and 39 µM (active).

On to `Cc1cccc(C)c1N`, for which the result was inactive. For `CC1=C2C[C@H]3[C@@H](CC=C4C[C@@H](O)CC[C@@]43C)[C@@H]2CC[C@]12O[C@@H]1C[C@H](C)CN[C@H]1[C@H]2C`, the outcome was inactive. `CO/C=C(/C(=O)OC)c1ccccc1COc1cccc(C(F)(F)F)n1`: the outcome was inactive. Take `CCC(C)c1cc([N+](=O)[O-])cc([N+](=O)[O-])c1O` (stereo not given): the AC50 is 6.51 µM (active). As to `CCOP(=S)(OCC)SCSC(C)(C)C`, the outcome was inactive. Take `CCC(C)(c1ccc(O)cc1)c1ccc(O)cc1`: the AC50 was 13.3 µM (active). With `Cc1cccc([N+](=O)[O-])c1`, the result was inactive. On to `ClC1=C(Cl)[C@]2(Cl)[C@@H]3[C@@H](Cl)[C@H]4O[C@H]4[C@@H]3C1(Cl)C2(Cl)Cl`, for which the outcome was inactive. Turning to `CCCCCCOC(=O)c1ccccc1C(=O)OCCCCCC`, the result was inactive. Turning to `Clc1ccc(C(Cl)(Cl)Cl)cc1`, the result was inactive. Regarding `C[C@]12CCC(=O)C=C1CC[C@@H]1[C@@H]2CC[C@@]2(C)[C@H]1CC[C@]2(C)O`, the result was inactive. Consider `CCNc1nc(NC(C)C)nc(SC)n1`, for which the result was inactive. Turning to `O=C(N[C@H]1CN2CCC1CC2)c1cc2ccoc2cn1`, the outcome was inactive. In the case of `Cc1ccc(O)c(C)c1`, the AC50 is 3.27 µM (active).

As for `Cc1cc(-c2ccc(N)c(C)c2)ccc1N`, the AC50 was 7.16 µM (active). Same read-out and setting: the value for `CC(C)(c1ccccc1)c1ccc(O)cc1` was 12.4 µM (active). Turning to `CCSC(=O)N(CC)C1CCCCC1`, the outcome was inactive. `CC#Cc1cc(C)nc(Nc2ccccc2)n1`: the half-maximal activity concentration (AC50) is 8.96 µM (active).

In the case of `CN(C)CCO`, the outcome was inactive. With `O=C(O)C(F)(F)C(F)(F)C(F)(F)C(F)(F)C(F)(F)C(F)(F)C(F)(F)C(F)(F)F`, the AC50 is 20 µM (active) and 19.9 µM (active) and 14.8 µM (active). Take `CCC(=O)O[C@H]1CC[C@H]2[C@@H]3CCC4=CC(=O)CC[C@]4(C)[C@H]3CC[C@]12C`: the result was inactive. Consider `C[C@]12CCC(=O)C=C1CC[C@@H]1[C@@H]2CC[C@]2(C)C(=O)CC[C@@H]12`, for which the result was inactive.

Consider `CCCCCCCCCc1ccc(O)cc1`, for which the AC50 is 7.76 µM (active). Regarding `c1cc2ccc3cccc4ccc(c1)c2c34`, the outcome was inactive.

On to `C=CC(N)=O`, for which the result was inactive.

The term AC50 denotes the concentration at which the activity in the assay is half-maximal.
